Measured values taken from PubChem BioAssay AID1159580 (chemical genetic matrix, 2015).
Hit rate of the full screen: of about 5,500 compounds, about 2,000 (36%) were called active. Not shown: some 18% with an inconclusive outcome. No stated cut-off is given here; in the data, active means normalized growth mostly below about 0.91 (no sharp cut-off); inconclusive means no clear call, values can overlap the other calls; inactive means mostly above about 0.92. This is one part of the list.

Assay: chemical genetic growth profiling, strain panel (AID 1159580);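 further: tested at 20 µM; growth read once vehicle control cultures reached saturation at 30 °C; 1 = growth at the plate median or of vehicle wells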
Settings: growth OD

Measured: normalized growth

C[N+](C)(C)CCOP(=O)([O-])OP(=O)(O)OC[C@H]1OC(n2ccc(N)nc2=O)[C@H](O)[C@@H]1O (some centres not stated)
inactive: S. cerevisiae deletion strains, locus YJR075W, strain HOC1, stronger effect = lower value 0.975 | S. cerevisiae deletion strains, locus YKL009W, strain mrt4, stronger effect = lower value 1.03 | S. cerevisiae deletion strains, locus YKL068W, stronger effect = lower value 0.991 | S. cerevisiae deletion strains, locus YKL085W, strain MDH1 (second series), stronger effect = lower value 1.02 | S. cerevisiae deletion strains, locus YKL085W, strain MDH1, stronger effect = lower value 1.02 | S. cerevisiae deletion strains, locus YKL160W, strain elf1, stronger effect = lower value 0.984 | S. cerevisiae deletion strains, locus YKL190W, strain CNB1, stronger effect = lower value 0.999 | S. cerevisiae deletion strains, locus YKR001C, strain vps1, stronger effect = lower value 1.01 | S. cerevisiae deletion strains, locus YKR026C, strain gcn3, stronger effect = lower value 0.979 | S. cerevisiae deletion strains, locus YKR091W, strain srl3, stronger effect = lower value 0.982 | S. cerevisiae deletion strains, locus YLL001W, strain dnm1, stronger effect = lower value 0.963 | S. cerevisiae deletion strains, locus YLL026W, stronger effect = lower value 0.985 | S. cerevisiae deletion strains, locus YLL041C, strain sdh2, stronger effect = lower value 0.98 | S. cerevisiae deletion strains, locus YLR027C, strain aat2, stronger effect = lower value 0.987 | S. cerevisiae deletion strains, locus YLR039C, strain RIC1, stronger effect = lower value 1.03 | S. cerevisiae deletion strains, locus YLR058C, strain SHM2, stronger effect = lower value 1 | S. cerevisiae deletion strains, locus YLR102C, strain apc9, stronger effect = lower value 1.01 | S. cerevisiae deletion strains, locus YLR113W, strain HOG1, stronger effect = lower value 0.978 | S. cerevisiae deletion strains, locus YLR221C, strain rsa3, stronger effect = lower value 1.01 | S. cerevisiae deletion strains, locus YLR258W, strain gsy2, stronger effect = lower value 0.999 | S. cerevisiae deletion strains, locus YLR262C, strain YPT6 (second series), stronger effect = lower value 0.98 | S. cerevisiae deletion strains, locus YLR262C, strain YPT6, stronger effect = lower value 0.993 | S. cerevisiae deletion strains, locus YLR268W, strain sec22, stronger effect = lower value 0.974 | S. cerevisiae deletion strains, locus YLR320W, strain mms22, stronger effect = lower value 1.01 | S. cerevisiae deletion strains, locus YLR330W, strain CHS5, stronger effect = lower value 1 | S. cerevisiae deletion strains, locus YLR342W, strain FKS1 (second series), stronger effect = lower value 1.05 | S. cerevisiae deletion strains, locus YLR342W, strain FKS1, stronger effect = lower value 0.974 | S. cerevisiae deletion strains, locus YLR357W, strain rsc2, stronger effect = lower value 0.994 | S. cerevisiae deletion strains, locus YLR370C, strain arc18, stronger effect = lower value 0.981 | S. cerevisiae deletion strains, locus YLR371W, strain rom2, stronger effect = lower value 1.01 | S. cerevisiae deletion strains, locus YLR384C, strain iki3, stronger effect = lower value 0.981 | S. cerevisiae deletion strains, locus YLR418C, strain cdc73, stronger effect = lower value 0.963 | S. cerevisiae deletion strains, locus YML016C, strain PPZ1, stronger effect = lower value 1 | S. cerevisiae deletion strains, locus YML032C, strain rad52, stronger effect = lower value 1.02 | S. cerevisiae deletion strains, locus YML120C, strain ndi1, stronger effect = lower value 0.999 | S. cerevisiae deletion strains, locus YML124C, strain tub3, stronger effect = lower value 1.01 | S. cerevisiae deletion strains, locus YMR058W, strain fet3, stronger effect = lower value 0.978 | S. cerevisiae deletion strains, locus YMR078C, strain ctf18, stronger effect = lower value 1 | S. cerevisiae deletion strains, locus YMR125W, strain sto1, stronger effect = lower value 0.994 | S. cerevisiae deletion strains, locus YMR129W, stronger effect = lower value 0.981 | S. cerevisiae deletion strains, locus YMR205C, strain PFK2, stronger effect = lower value 0.99 | S. cerevisiae deletion strains, locus YMR223W, strain ubp8, stronger effect = lower value 1.02 | S. cerevisiae deletion strains, locus YMR231W, strain pep5, stronger effect = lower value 0.989 | S. cerevisiae deletion strains, locus YMR263W, strain SAP30, stronger effect = lower value 0.983 | S. cerevisiae deletion strains, locus YMR307W, strain GAS1, stronger effect = lower value 1.04 | S. cerevisiae deletion strains, locus YNL067W, strain RPL9B, stronger effect = lower value 0.969 | S. cerevisiae deletion strains, locus YNL071W, strain lat1, stronger effect = lower value 0.991 | S. cerevisiae deletion strains, locus YNL128W, strain TEP1, stronger effect = lower value 0.943 | S. cerevisiae deletion strains, locus YNL153C, strain GIM3, stronger effect = lower value 0.985 | S. cerevisiae deletion strains, locus YNL183C, strain NPR1, stronger effect = lower value 0.964 | S. cerevisiae deletion strains, locus YNL209W, strain ssb2, stronger effect = lower value 1 | S. cerevisiae deletion strains, locus YNL233W, strain BNI4, stronger effect = lower value 0.994 | S. cerevisiae deletion strains, locus YNL248C, strain rpa49, stronger effect = lower value 1 | S. cerevisiae deletion strains, locus YNL250W, strain rad50, stronger effect = lower value 1 | S. cerevisiae deletion strains, locus YNL271C, strain bni1, stronger effect = lower value 0.995 | S. cerevisiae deletion strains, locus YNL298W, strain CLA4, stronger effect = lower value 1 | S. cerevisiae deletion strains, locus YNL307C, strain MCK1, stronger effect = lower value 1.02 | S. cerevisiae deletion strains, locus YNL322C, strain KRE1 (second series), stronger effect = lower value 0.975 | S. cerevisiae deletion strains, locus YNL322C, strain KRE1, stronger effect = lower value 0.998 | S. cerevisiae deletion strains, locus YNR049C, strain mso1, stronger effect = lower value 0.972 | S. cerevisiae deletion strains, locus YNR052C, strain pop2, stronger effect = lower value 1.02 | S. cerevisiae deletion strains, locus YOL006C, strain TOP1, stronger effect = lower value 1.04 | S. cerevisiae deletion strains, locus YOL012C, strain htz1 0.746 | S. cerevisiae deletion strains, locus YOL147C, strain pex11, stronger effect = lower value 1 | S. cerevisiae deletion strains, locus YOR001W, strain rrp6, stronger effect = lower value 0.988 | S. cerevisiae deletion strains, locus YOR061W, strain CKA2, stronger effect = lower value 1 | S. cerevisiae deletion strains, locus YOR069W, strain VPS5, stronger effect = lower value 1 | S. cerevisiae deletion strains, locus YOR070C, strain gyp1, stronger effect = lower value 0.998 | S. cerevisiae deletion strains, locus YOR080W, strain dia2, stronger effect = lower value 0.985 | S. cerevisiae deletion strains, locus YOR083W, strain WHI5, stronger effect = lower value 0.989 | S. cerevisiae deletion strains, locus YOR106W, strain vam3, stronger effect = lower value 0.982 | S. cerevisiae deletion strains, locus YOR136W, strain idh2, stronger effect = lower value 1 | S. cerevisiae deletion strains, locus YOR144C, strain elg1, stronger effect = lower value 1 | S. cerevisiae deletion strains, locus YOR184W, strain ser1, stronger effect = lower value 1.03 | S. cerevisiae deletion strains, locus YOR231W, strain MKK1, stronger effect = lower value 1 | S. cerevisiae deletion strains, locus YOR265W, strain rbl2, stronger effect = lower value 0.985 | S. cerevisiae deletion strains, locus YOR270C, strain vph1, stronger effect = lower value 0.98 | S. cerevisiae deletion strains, locus YOR290C, strain snf2, stronger effect = lower value 1.01 | S. cerevisiae deletion strains, locus YOR316C, strain cot1, stronger effect = lower value 1.01 | S. cerevisiae deletion strains, locus YPL051W, strain arl3, stronger effect = lower value 0.999 | S. cerevisiae deletion strains, locus YPL055C, strain LGE1, stronger effect = lower value 0.937 | S. cerevisiae deletion strains, locus YPL078C, strain atp4, stronger effect = lower value 0.976 | S. cerevisiae deletion strains, locus YPL106C, strain sse1, stronger effect = lower value 0.993 | S. cerevisiae deletion strains, locus YPL240C, strain hsp82, stronger effect = lower value 0.993 | S. cerevisiae deletion strains, locus YPL241C, strain CIN2, stronger effect = lower value 0.992 | S. cerevisiae deletion strains, locus YPL256C, strain CLN2, stronger effect = lower value 0.982 | S. cerevisiae deletion strains, locus YPR119W, strain clb2, stronger effect = lower value 0.993 | S. cerevisiae deletion strains, locus YPR141C, strain kar3, stronger effect = lower value 0.993 | S. cerevisiae deletion strains, locus YPR163C, strain tif3, stronger effect = lower value 1.01 | S. cerevisiae deletion strains, locus YPR167C, strain met16, stronger effect = lower value 0.992 | S. cerevisiae deletion strains, strain wtn01, stronger effect = lower value 0.987 | S. cerevisiae strains, strain wild type, stronger effect = lower value 0.972
